Screens: PubChem BioAssay, several laboratories
Hits are enriched below; roughly 0.41% of the tested compounds scored in any of these assays.
RmlCD inh mix – mixture blocks RmlC and RmlD coupled enzyme activity; RmlC/RmlD coupled enzyme inhibition, 384-well mixture HTS; 110,000 tested, 0.39% active; inhibition, % at 5.5 µM; in the data active = inhibition above about 30%, passing the limit was not always enough
YopH inh – YopH (Yersinia) phosphatase inhibition | inhibition, % (no concentration beside the values) | fluorescence Ex485/Em525 | AID 898 | 140,000 tested, 0.16% active; in the data active = inhibition above about 50%
RmlCD artifact – RmlC/RmlD fluorescence artifact, counter-screen. AID 1696. calls only. 360 tested, 96% active. RmlC/RmlD assay fluorescence artifact counter-screen. shares compounds with RmlCD inh mix; call rule not given here;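 also: compound alone with no enzyme and no substrates present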
Starred values were filed as active, the others as inactive; nt = no result given; + = active, no number.

SMILES	RmlCD inh mix	YopH inh	RmlCD artifact
CCN(CC)c1ccc2cc(-c3nc4ccccc4n3C)c(=O)oc2c1	-64	-24	nt
Cc1ccccc1-c1c(C)oc2cc(O)ccc2c1=O	38*	-36	+
CCc1ccc(N(CC(=O)Nc2ccccc2C(=O)N2CCOCC2)S(C)(=O)=O)cc1	nt	-24	nt
Cc1ccc(C(=O)O)cc1N=Cc1cc(Br)cc(Br)c1O	nt	-24	+
O=[N+]([O-])c1ccc(-c2csc3[n+]2CCS3)cc1	-4	51*	nt
CC(C)(C)NC(=O)CSC(=Nc1ccc(F)cc1)NC#N	-17	-27	nt
CNS(=O)(=O)c1ccc(C)c(S(=O)(=O)NC)c1	nt	-19	nt
CCC(=O)Oc1c(C(=O)CC)cc2c(C)cc(=O)oc2c1C	nt	-25	nt
Cc1ccc(C2CC(=O)Oc3cc(O)ccc32)cc1 (stereo unspecified)	-45	-14	nt
C=CCn1c(SCC(=O)NCc2ccco2)nc2sc3c(c2c1=O)CCCC3	-13	-29	nt
CCOC(=O)c1c(NC(=O)C(C)N2CCN(C(=O)c3ccco3)CC2)sc2c1CCCC2 (stereo unspecified)	nt	-27	nt
CC1CN(C(=O)c2cc3c(s2)CCC3)CC(C)O1 (stereo unspecified)	-12	-36	nt
COc1cc(/C=N/NC(=O)Nc2cccc3nsnc23)cc(OC)c1OC	nt	-36	nt
COC(=O)c1cc(Cl)c(NC(=O)/C=C/c2ccc(Cl)cc2Cl)cc1OC	62*	-32	+
COCCCn1cnc2c(c1=O)c1nc3ccccc3nc1n2-c1ccccc1	12	-49	nt
OC(Cc1cccnc1)(Cc1cccnc1)c1cc2ccccc2[nH]1	nt	-9	nt
COc1ccc(/C=N/NC(=O)Nc2cccc3nsnc23)c(OC)c1	39*	-22	+
CCCn1c(=N)c(C(=O)NCC2CCCO2)cc2c(=O)n3cccc(C)c3nc21 (stereo unspecified)	87*	-44	+
COCCNC(=O)[C@@]1(Cc2ccccc2)C=C[C@@H](C)N1C(C)=O	8	-37	nt
CCOc1ccc2c3c(c(=O)oc2c1OCC)CCCC3	3	-19	nt
Cc1ccc(S(=O)(=O)N2CCOCC2)cc1C(=O)Nc1nc2ccccc2[nH]1	nt	5	nt
NC(=O)c1nn(-c2ccccc2)nc1N	43*	4	+
CN(C(=O)C1CCCO1)c1nnc(-c2ccccn2)s1 (stereo unspecified)	162*	-40	+
CN(C)c1c2ccccc2nc2c(F)c(F)c(F)c(F)c12	nt	nt	+
CCCOC(=O)c1c(NC(=O)CCCn2nc([N+](=O)[O-])cc2C)sc(C(=O)OC)c1C	nt	-25	nt
SMILES	RmlCD inh mix	YopH inh	RmlCD artifact
Cc1ccc(NC(=S)N/N=C/c2ccc([N+](=O)[O-])s2)cc1	nt	-23	nt
O=C(Nc1ccccc1)[C@@H]1CC=C[C@@H]2CCN(Cc3ccc(Cl)c(Cl)c3)C(=O)[C@@H]21	11	nt	nt
COc1ccc(/C=C/C(=O)OCC(=O)Nc2cc(C(F)(F)F)ccc2Cl)cc1	nt	-20	nt
CCCCCn1c(NC(=O)c2ccco2)c(C(=O)OCC)c2nc3ccccc3nc21	nt	22	nt
CCOc1ccc(C2OC34CCCCC3C(C#N)(C#N)C2(C#N)C(=N)O4)cc1OC (stereo unspecified)	+	-23	+
CCOC(=O)c1cc2cc(OC)ccc2nc1C	nt	-22	nt
COc1ccc(S(=O)(=O)n2nc(OC(=O)c3cccs3)cc2NC(=O)c2cccs2)cc1	-17	nt	nt
CCOC(=O)C1=C(CSc2nc(-c3ccccc3)ccc2C#N)OC(N)=C(C#N)C1c1ccccc1 (stereo unspecified)	30	-6	nt
COC(=O)c1cccc(C23CC4(C2)[C@H](CN(Cc2cccnc2)[C@@H]4c2ccccc2)C3c2ccccc2)c1 (stereo partly specified)	4	nt	nt
N=c1c(C(=O)NC2CCCC2)cc2c(=O)n3ccccc3nc2n1CCN1CCOCC1	3	-13	nt
O=C(O)c1ccccc1SCC(=O)N1CCCCC1	-3	-31	nt
CCCc1cc(=O)oc2c(CN3CCN(C)CC3)c(O)c(Cl)cc12	71*	nt	+
CNC(=S)N/N=C/c1cc(Br)cc(Br)c1O	nt	-22	nt
COC(=O)c1sccc1NC(=O)c1cc(-c2ccc(C)cc2C)nc2ccccc12	-9	-21	nt
COc1ccc2cc3cc(C(=O)NCC4CCCO4)oc3nc2c1 (stereo unspecified)	105*	-28	+
Cc1ccc(C)c(-c2nn(-c3cc(N4CCN(CCO)CC4)ccc3[N+](=O)[O-])c(=O)c3ccccc23)c1	4	-4	nt
N#CCSc1nc2c(cc1C#N)CCCC2	0	-39	nt
CCOC(=O)c1cc(C)sc1/N=C/C1=C(O)CCCC1=O	nt	-20	nt
CC1=C(C#N)C(c2ccc(O)cc2)C2=C(CC(C)(C)CC2=O)N1 (stereo unspecified)	nt	-13	nt
COc1ccc2cc(C(C)=O)c(=O)oc2c1	nt	-29	nt
COc1ccc2c(C)cc(=O)oc2c1C	-4	-32	nt
CC(C)(C)C(=O)[C@@H]1[C@@H]2C(=O)N(c3ccc4c(c3)OCCO4)C(=O)[C@@H]2C2c3ccccc3C=CN21 (stereo partly specified)	-13	5	nt
Cc1c(O)c(CN2CCCC2)cc2c3c(c(=O)oc12)CCC3	106	-50	nt
CCCCOc1ccc(C(=O)NCC2(c3ccc(OC)cc3)CCOCC2)cc1	nt	-19	nt
CC(C)CNC(=O)c1cccc(NC(=O)Cc2ccc(Cl)cc2)c1	nt	-21	nt
SMILES	RmlCD inh mix	YopH inh	RmlCD artifact
CC(=O)Oc1ccc2cc(-c3nc4ccccc4n3C)c(=O)oc2c1	nt	-40	+
COc1ccc(-c2cc3nc[nH]c(=O)c3s2)cc1	51*	-14	+
CN1C(=O)C(Cc2cccc3ccccc23)C(=O)N(C)C1=O	8	55*	nt
CC(=O)N=c1c(C#N)cc2c(=O)n3ccccc3nc2n1Cc1ccccc1	nt	-21	nt
CC1OC(Oc2ccc3ccc(=O)oc3c2-c2c(O)ccc3cc(Oc4ccc5ccc(=O)oc5c4)c(=O)oc23)C(O)C(O)C1O (stereo unspecified)	-10	-27	nt
CC(C)OC(=O)c1c(N)n(CCCN2CCOCC2)c2nc3ccccc3nc12	38*	2	+
C=C1CCN([C@@H](Cc2ccccc2)C(=O)NCCCc2ccccc2)S(=O)(=O)c2ccccc21	-16	nt	nt
CCCCOc1ccc(C2OC34CCCCC3C(C#N)(C#N)C2(C#N)C(=N)O4)cc1 (stereo unspecified)	161*	-25	+
CCOC(=O)CN1C(=O)C(Sc2n[nH]c(-c3ccc(O)cc3)n2)CCc2ccccc21 (stereo unspecified)	-11	-17	nt
CCOC(=O)c1c(N)n(CCN2CCCCC2)c2nc3ccccc3nc12	38*	-21	+
CCn1c2ccccc2c2cc(/C=N/n3cnnc3)ccc21	5	-41	nt
Clc1ccc(-c2cn3cccnc3n2)cc1	40*	-7	+
COC(=O)C1C(C(C)C)N(c2ccccc2)OC1(C)O (stereo unspecified)	7	59*	nt
Cc1cccc(-n2c(=O)c(C#N)cc3c(=O)n4ccccc4nc32)c1	83*	-13	+
CCOC(=O)C1=C(C)NC(C)=C(C(=O)OCC)C1/C=C/c1ccccc1	-12	-38	nt
